Measured values: PubChem BioAssay (Tox21)
Values joined by “and” are separate entries in the source; they are usually repeats but may differ in a detail not shown here. Identical values can stand only once. A number with no mark means an inactive call. Records with an inconclusive call do not appear. Entries that show only a call come without a potency. Active and inactive are the calls of the source. Calls follow the shape of the dose curve; as a rule, active = well fitted curve in the direction sought with a large enough effect in the repeat runs; inconclusive = weak or mixed curves; inactive = no such curve, though single readings can be large; an effect the other way counts as inactive or inconclusive.

Tests used:
[1] = Caspase-3/7 induction in HepG2 cells by small molecules, qHTS assay (AID 1346978); also: nearly all actives have a fitted effect of over 15% in size
Summary of the method: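 Caspase-3/7 induction was measured by Caspase-Glo 3/7 luminescence (30 min, room temperature) after a 17 hr compound exposure of wild-type HepG2 cells seeded at 2,000 per well and pre-incubated 5 hr.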

[2] = Caspase-3/7 induction in CHO-K1 cells by small molecules, qHTS cell viability counter screen (AID 1346979); also: nearly all actives have a fitted effect of over 35% in size; also: potency is read from the fitted curve at half-maximal effect
Summary of the method: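 CellTiter-Fluor viability check, qHTS format: wild-type CHO-K1, 16hr compound treatment, 1hr reagent incubation, fluorescence read.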

[3] = Caspase-3/7 induction in CHO-K1 cells by small molecules, qHTS assay (AID 1346980); also: nearly all actives have a fitted effect of over 15% in size
Summary of the method: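 Luminescent Caspase-Glo 3/7 read (30min, room temperature) quantified apoptosis induction. Cells were wild-type CHO-K1, treated with compound for 17hr at 37 C and 5% CO2.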

[4] = molecular target: Nuclear receptor subfamily 1 group I member 2 (Homo sapiens) (UniProt O75469); assay: Human pregnane X receptor (PXR) small molecule agonists, qHTS assay (AID 1346982); also: nearly all actives have a fitted effect of over 35% in size; also: potency is read from the fitted curve at half-maximal effect
Summary of the method: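 Tox21 qHTS; PXR-Luc HepG2; compounds pinned from DMSO; 24 hr, 37 C; ONE-Glo luciferase detection, 30 min room temperature.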

[5] = molecular target: Cytochrome P450 2D6 (Homo sapiens) (UniProt P10635); assay: Cytochrome P450 Family 2 Subfamily D Member 6 (CYP2D6) small molecule antagonists: luciferase reporter qHTS assay (AID 1671196); also: nearly all actives have a fitted effect of over 50% in size; also: potency is read from the fitted curve at half-maximal effect; as to activity change, negative = inhibition: series mostly up to about 120 µM
Summary of the method: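 Room-temperature luminescent CYP2D6 activity assay: compound preincubated 10 min with enzyme–substrate mix, NADPH-initiated reaction 1 h, detection reagent 20 min before reading.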

[6] = molecular target: Cytochrome P450 2C19 (Homo sapiens) (UniProt P33261); assay: Cytochrome P450 Family 2 Subfamily C Member 19 (CYP2C19) small molecule antagonists: luciferase reporter qHTS assay (AID 1671197); also: nearly all actives have a fitted effect of over 65% in size; also: potency is read from the fitted curve at half-maximal effect; as to activity change, negative = inhibition: series mostly up to about 120 µM
Summary of the method: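 Quantitative high-throughput screen of the Tox21 library using CYP2C19 with proluciferin substrate. Reaction: NADPH regeneration, 37C, 1 h, after 10 min compound preincubation at room temperature. Readout: luminescence.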

[7] = molecular target: Nuclear receptor subfamily 1 group I member 2 (Rattus norvegicus) (UniProt Q9R1A7); assay: Rat pregnane X receptor (rPXR) activation by small molecules, qHTS assay (AID 1346983); conditions: rPXR luciferase reporter cells, One-Glo luminescence, 24 h; max activation: stronger effect = higher value; also: nearly all actives have a fitted effect of over 20% in size; also: potency is read from the fitted curve at half-maximal effect
Summary of the method: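 Luminescent readout (One-Glo luciferase, 30 min room temperature) followed 24 hr compound treatment at 37 C of rPXR cells plated 2,000 per well and preincubated 5hr; qHTS format with compounds delivered in DMSO.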

[8] = molecular target: Nuclear receptor subfamily 1 group I member 2 (Homo sapiens) (UniProt O75469); assay: CYP3A4 induction through human pregnane X receptor (PXR) by small molecules, qHTS assay (AID 1346984); also: nearly all actives have a fitted effect of over 40% in size
Summary of the method: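 Cells (DPX-2; HepG2 with PXR element plus CYP3A4-promoter luciferase) settled 5hr, then were treated 24hr at 37C. A 3hr, 3uM-final Luciferin-IPA step preceded luminescence measurement with One-Glo.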

[9] = molecular target: Nuclear receptor subfamily 1 group I member 2 (Homo sapiens) (UniProt O75469); assay: Human pregnane X receptor (PXR) activation by small molecules, qHTS assay (AID 1346985); also: nearly all actives have a fitted effect of over 40% in size
Summary of the method: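 DPX-2 cells (HepG2 co-transfected with a PXR response element and a CYP3A4-promoter luciferase construct) were seeded at 2,000 per well, rested 5 hr at 37C, then exposed to DMSO-dissolved compounds for 24 hr. Activation was read as luciferase luminescence.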

[10] = Caspase-3/7 induction in HepG2 cells by small molecules, qHTS cell viability counter screen (AID 1346981); also: nearly all actives have a fitted effect of over 30% in size; also: potency is read from the fitted curve at half-maximal effect; as to activity change, negative = cytotoxicity: series mostly up to about 92 µM
Summary of the method: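 After a 5-hr attachment period at 37 C and 5% CO2, wild-type HepG2 cells received compounds in DMSO. Sixteen hours later CellTiter-Fluor was dispensed and the fluorescent signal quantified after a further hour.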

Nuclear receptor subfamily 1 group I member 2 (Rattus norvegicus), sequence (Q9R1A7 whole entry, looked up): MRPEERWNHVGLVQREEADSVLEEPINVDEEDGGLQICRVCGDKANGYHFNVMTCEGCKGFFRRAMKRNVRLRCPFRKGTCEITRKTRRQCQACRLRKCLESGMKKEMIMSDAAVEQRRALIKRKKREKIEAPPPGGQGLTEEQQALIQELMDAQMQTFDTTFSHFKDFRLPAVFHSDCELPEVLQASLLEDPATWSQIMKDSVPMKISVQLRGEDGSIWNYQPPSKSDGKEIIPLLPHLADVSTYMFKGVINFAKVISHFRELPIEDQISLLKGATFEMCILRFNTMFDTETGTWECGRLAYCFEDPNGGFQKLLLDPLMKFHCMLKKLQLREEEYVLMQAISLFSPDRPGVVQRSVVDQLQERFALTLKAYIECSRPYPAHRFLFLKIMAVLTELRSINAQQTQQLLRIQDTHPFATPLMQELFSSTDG
Cytochrome P450 2D6 (Homo sapiens), sequence (P10635 whole entry, looked up): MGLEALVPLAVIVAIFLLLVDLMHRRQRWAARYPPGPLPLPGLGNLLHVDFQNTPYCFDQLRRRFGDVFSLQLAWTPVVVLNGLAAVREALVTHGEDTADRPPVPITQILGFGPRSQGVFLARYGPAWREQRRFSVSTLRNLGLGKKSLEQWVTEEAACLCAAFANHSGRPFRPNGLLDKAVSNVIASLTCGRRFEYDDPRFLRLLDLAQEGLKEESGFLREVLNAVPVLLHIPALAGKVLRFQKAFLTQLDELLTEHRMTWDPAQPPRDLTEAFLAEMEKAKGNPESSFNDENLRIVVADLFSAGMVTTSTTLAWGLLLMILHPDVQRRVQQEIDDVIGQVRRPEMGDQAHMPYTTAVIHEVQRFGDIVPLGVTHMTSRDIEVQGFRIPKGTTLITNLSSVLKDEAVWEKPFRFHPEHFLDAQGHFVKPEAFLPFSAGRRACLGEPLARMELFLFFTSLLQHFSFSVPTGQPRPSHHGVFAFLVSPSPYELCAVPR
Cytochrome P450 2C19 (Homo sapiens), sequence (P33261 whole entry, looked up): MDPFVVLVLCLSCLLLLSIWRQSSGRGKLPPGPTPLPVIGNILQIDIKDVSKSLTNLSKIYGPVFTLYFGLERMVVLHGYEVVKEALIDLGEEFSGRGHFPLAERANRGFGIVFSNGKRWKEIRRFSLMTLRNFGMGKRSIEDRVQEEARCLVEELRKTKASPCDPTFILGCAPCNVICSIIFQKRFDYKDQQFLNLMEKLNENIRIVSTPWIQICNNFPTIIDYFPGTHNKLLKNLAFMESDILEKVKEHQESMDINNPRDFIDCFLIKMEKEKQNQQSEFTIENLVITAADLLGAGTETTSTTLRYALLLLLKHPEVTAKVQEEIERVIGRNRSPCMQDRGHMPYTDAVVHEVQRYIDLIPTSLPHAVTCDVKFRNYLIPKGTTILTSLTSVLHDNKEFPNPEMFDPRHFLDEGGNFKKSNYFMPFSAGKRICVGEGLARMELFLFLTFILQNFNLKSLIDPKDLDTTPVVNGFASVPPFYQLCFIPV
Nuclear receptor subfamily 1 group I member 2 (Homo sapiens), sequence (O75469 whole entry, looked up): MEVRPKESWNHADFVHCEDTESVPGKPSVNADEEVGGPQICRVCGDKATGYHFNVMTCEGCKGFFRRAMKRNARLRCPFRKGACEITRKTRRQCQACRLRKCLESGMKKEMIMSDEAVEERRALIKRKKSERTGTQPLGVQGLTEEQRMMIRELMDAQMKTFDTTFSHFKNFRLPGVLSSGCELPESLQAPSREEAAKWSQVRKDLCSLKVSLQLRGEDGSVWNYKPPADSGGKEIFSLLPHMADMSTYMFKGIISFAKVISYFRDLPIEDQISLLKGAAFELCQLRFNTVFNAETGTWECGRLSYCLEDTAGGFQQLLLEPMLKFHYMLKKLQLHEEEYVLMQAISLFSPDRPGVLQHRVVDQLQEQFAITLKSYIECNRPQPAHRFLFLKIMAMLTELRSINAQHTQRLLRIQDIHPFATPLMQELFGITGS

SMILES: CCCCCCCCCCCCCCN(C)C
- caspase activation [1]: 1.09% [at 19 µM]
- activity change, negative = cytotoxicity [2]: 2.75% [at 19 µM]
- caspase-3/7 activation [3]: -1.58% [at 19 µM]
- activation [4]: 8.78% [at 19 µM]
- activity change, negative = inhibition [5]: -19.3% [at 23.6 µM]

SMILES: CC1CCc2nccnc21 (stereo not given)
- Potency [1]: inactive
- Potency [2]: inactive
- outcome [3]: inactive
- Potency [4]: inactive
- Potency [5]: inactive
- Potency [6]: inactive

SMILES: Nc1ccc(NC(=O)c2ccc(N)cc2)cc1
- Potency [1]: inactive
- Potency [2]: inactive
- outcome [3]: inactive
- Potency [4]: inactive
- Potency [5]: inactive

SMILES: C=CC(=O)NC(C)C
- Potency [1]: inactive
- Potency [2]: inactive
- outcome [3]: inactive
- Potency [4]: inactive
- Potency [5]: inactive
- Potency [6]: inactive

SMILES: CC1C(C)(C)C2=C(C(=O)CCC2)C1(C)C (stereo not given)
- Potency [1]: inactive
- Potency [2]: inactive
- outcome [3]: inactive
- Potency [4]: inactive
- Potency [5]: inactive
- Potency [6]: inactive

SMILES: O=c1[nH][nH]c(=O)c2cc([N+](=O)[O-])ccc12
- Potency [1]: inactive
- Potency [2]: inactive
- outcome [3]: inactive
- Potency [4]: inactive
- Potency [5]: inactive
- Potency [6]: inactive

SMILES: Cc1cc(CCCOc2c(C)cc(-c3noc(C(F)(F)F)n3)cc2C)on1
- Potency [1]: inactive
- Potency [2]: inactive
- outcome [3]: inactive
- Potency [4]: 21.1 µM (active)
- Potency [6]: 21.9 µM (active)

SMILES: CCCCC[C@H](O)/C=C/[C@H]1[C@H](O)CC(=O)[C@@H]1C/C=C\CCCC(=O)O
- Potency [1]: inactive
- Potency [2]: inactive
- outcome [3]: inactive
- Potency [4]: inactive
- max activation [7]: -0.864%
- Potency [8]: inactive
- Potency [9]: inactive
- Potency [5]: inactive
- Potency [6]: inactive

SMILES: COC(CC(C)CCCC(C)(C)O)OC (stereo not given)
- Potency [1]: inactive
- Potency [2]: inactive
- outcome [3]: inactive
- Potency [4]: inactive
- Potency [6]: 35.6 µM (active)

SMILES: CCCCC(CC)COS(=O)(=O)O (stereo not given)
- Potency [1]: inactive
- Potency [2]: inactive
- outcome [3]: inactive
- Potency [4]: inactive
- max activation [7]: -1.14%
- Potency [8]: inactive
- Potency [9]: inactive
- Potency [6]: inactive

SMILES: CC(C)Cc1ccc(CC(=O)O)cc1
- Potency [1]: inactive
- Potency [2]: inactive
- outcome [3]: inactive
- Potency [4]: inactive
- max activation [7]: -5.33%
- Potency [8]: inactive
- Potency [9]: inactive
- Potency [6]: inactive

SMILES: CCN(CC)CC(=O)Nc1c(C)cccc1C(=O)OC
- Potency [1]: inactive
- Potency [2]: inactive
- outcome [3]: inactive
- Potency [4]: inactive
- Potency [5]: 38.9 µM (active)

SMILES: Cc1c[nH]c2ccccc12
- Potency [1]: inactive
- Potency [2]: inactive
- outcome [3]: inactive
- Potency [4]: inactive
- max activation [7]: -6.59%
- Potency [8]: inactive
- Potency [9]: inactive
- Potency [5]: inactive
- Potency [6]: inactive

SMILES: Nc1ccc(S(=O)(=O)NCc2ccccc2)cc1
- Potency [1]: inactive
- Potency [2]: inactive
- outcome [3]: inactive
- Potency [4]: inactive
- max activation [7]: -1.8%
- Potency [8]: inactive
- Potency [9]: inactive
- Potency [5]: inactive
- Potency [6]: 2.19 µM (active)

SMILES: O=C(NS(=O)(=O)/C=C/c1ccccc1)c1ccc(F)cc1Cl
- Potency [1]: inactive
- Potency [2]: inactive
- outcome [3]: inactive
- Potency [4]: 19.3 µM (active)
- Potency [5]: inactive
- Potency [6]: inactive

SMILES: CCC(=O)OCc1ccc(OC)cc1
- Potency [1]: inactive
- Potency [2]: inactive
- outcome [3]: inactive
- Potency [4]: inactive
- Potency [5]: inactive
- Potency [6]: 64.9 µM (active)

SMILES: O=C(CCS)OCC(COC(=O)CCS)(COC(=O)CCS)COC(=O)CCS
- Potency [1]: inactive
- Potency [2]: inactive
- outcome [3]: inactive
- Potency [4]: inactive
- Potency [5]: inactive
- Potency [6]: 15.9 µM (active)

SMILES: O=C1NC(=O)c2cccc3cccc1c23
- Potency [1]: inactive
- Potency [2]: inactive
- outcome [3]: inactive
- Potency [4]: 12.2 µM (active)
- Potency [5]: inactive

SMILES: Nc1ccn([C@H]2CS[C@@H](CO)O2)c(=O)n1
- Potency [1]: inactive
- Potency [2]: inactive
- outcome [3]: inactive
- max activation [7]: -3.24% and -0.136%
- Potency [5]: inactive
- Potency [6]: inactive

SMILES: COC(=O)C1=C(C)NC(C)=C(C(=O)OC(C)(C)CN(C)CCC(c2ccccc2)c2ccccc2)C1c1cccc([N+](=O)[O-])c1 (stereo not given)
- Potency [1]: inactive
- Potency [2]: 16.8 µM (active)
- outcome [3]: inactive
- Potency [7]: 3.98 µM (active)
- Potency [5]: 4.36 µM (active)
- Potency [6]: 1.38 µM (active)

SMILES: O=C(O)CCCc1c[nH]c2ccccc12
- Potency [1]: inactive
- outcome [3]: inactive
- Potency [10]: inactive
- Potency [4]: inactive
- Potency [5]: inactive

SMILES: O=P(O)(O)Oc1ccccc1
- Potency [1]: inactive
- outcome [3]: inactive
- Potency [10]: inactive
- Potency [4]: inactive
- Potency [6]: inactive

SMILES: Nc1cccc2c(N)cccc12
- outcome [3]: inactive
- Potency [4]: 17.2 µM (active)
- Potency [5]: 2.38 µM (active)
- Potency [6]: 7.96 µM (active)

SMILES: CN1CCCN(C(c2ccccc2)c2ccc(Cl)cc2)CC1 (stereo not given)
- Potency [2]: 26.6 µM (active)
- outcome [3]: inactive
- Potency [10]: 23.7 µM (active)
- Potency [4]: inactive
- Potency [5]: 0.49 µM (active)
- Potency [6]: inactive

SMILES: O=C(O)CN1C(=O)c2cccc3cccc(c23)C1=O
- Potency [1]: inactive
- outcome [3]: inactive
- Potency [10]: inactive
- max activation [7]: -2.76%

SMILES: O=C(c1ccccc1)c1ccc(O)cc1
- Potency [1]: inactive
- outcome [3]: inactive
- Potency [10]: inactive
- Potency [4]: 61.8 µM (active)
- Potency [5]: 40.4 µM (active)
- Potency [6]: 40.4 µM (active)

SMILES: Nc1nc2ccc(OC(F)(F)F)cc2s1
- Potency [1]: inactive
- outcome [3]: inactive
- Potency [4]: 13.3 µM (active)
